Results filed as inconclusive are left out. More than one record can exist for a structure, and the calls need not agree. Activity calls are given as the source filed them. The calls were made as follows: active = hit-call score of the fitted dose curve at least 0.9, where 1 is the maximum; inconclusive = response in the unintended direction; inactive = score below 0.9.
How the values were obtained:
[1] = target: Voltage-gated inwardly rectifying potassium channel KCNH2 (Homo sapiens) (UniProt Q12809); assay: NVS_IC_hKhERGCh: NovaScreen (NVS) Ion Channel Assay for human Potassium Channel ERG (KhERGCh) (AID 2283333)
Outline: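 Membranes from CHO cells expressing human ERG; displacement of radioligand measured by filtration and scintillation after 0.75 h. Single-concentration duplicate screen at 25 uM, then concentration-response for actives; DMSO baseline.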

[2] = target: bovine Gamma-Aminobutyric Acid Type A Receptor Agonist (GABAR Agonist), GABRA1 (gene 780973) (UniProt P08219); assay: NVS_LGIC_bGABAR_Agonist: NovaScreen (NVS) Ligand-Gated Ion Channel Assay for bovine Gamma-Aminobutyric Acid Type A Receptor Agonist (GABAR Agonist) (AID 2283338)
Outline: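 Radioligand binding to bovine cerebellar membranes in agonist format, read by filter-based scintillation counting after 1 h. Primary screen in duplicate at 25 uM, with actives followed in concentration series. Gain of signal versus DMSO.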

NCBI gene 100848466 = assay: NVS_NR_bPR: NovaScreen (NVS) Nuclear Receptor Binding Assay for bovine Progextron Receptor (PR) (AID 2283343);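 also: actives lower bound radioligand signal below DMSO meaning displacement of the label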
Outline: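 Scintillation counts of bound radioligand were read 18 hours after chemical addition to membranes extracted from bovine uterus. Displacement was scored as loss of signal relative to DMSO controls. Screening began at 25 uM in duplicate.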

[3] = target: chimpanzee Androgen Receptor (AR), AR (gene 747460) (UniProt O97775); assay: NVS_NR_cAR: NovaScreen (NVS) Nuclear Receptor Binding Assay for chimpanzee Androgen Receptor (AR) (AID 2283346);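 also: radioligand displacement from AR measured by scintillation counting in a cell-free assay; a loss of bound radioligand signal versus DMSO counts as binding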
Outline: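 Radioligand binding to chimpanzee AR expressed in Sf9/Sf21 cells, cell-free, measured 72 h after dosing by lysate-based scintillation counting. Loss of signal vs DMSO; initial duplicate screen at 25 uM, actives retested in concentration series.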

[4] = target: bovine Estrogen Receptor (ER), ESR1 (gene 407238) (UniProt P49884); assay: NVS_NR_bER: NovaScreen (NVS) Nuclear Receptor Binding Assay for bovine Estrogen Receptor (ER) (AID 2283345);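 also: actives lower the bound radioligand count which means they displace the ER ligand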
Outline: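 Cell-free radioligand binding with bovine uterine membrane extracts, read 18 hours after dosing by scintillation counting. Loss of signal versus DMSO baseline indicates displacement. Primary screen run in duplicate at 25 uM, actives followed in concentration series.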

chimpanzee Androgen Receptor (AR), AR (gene 747460), sequence (O97775 whole entry, looked up): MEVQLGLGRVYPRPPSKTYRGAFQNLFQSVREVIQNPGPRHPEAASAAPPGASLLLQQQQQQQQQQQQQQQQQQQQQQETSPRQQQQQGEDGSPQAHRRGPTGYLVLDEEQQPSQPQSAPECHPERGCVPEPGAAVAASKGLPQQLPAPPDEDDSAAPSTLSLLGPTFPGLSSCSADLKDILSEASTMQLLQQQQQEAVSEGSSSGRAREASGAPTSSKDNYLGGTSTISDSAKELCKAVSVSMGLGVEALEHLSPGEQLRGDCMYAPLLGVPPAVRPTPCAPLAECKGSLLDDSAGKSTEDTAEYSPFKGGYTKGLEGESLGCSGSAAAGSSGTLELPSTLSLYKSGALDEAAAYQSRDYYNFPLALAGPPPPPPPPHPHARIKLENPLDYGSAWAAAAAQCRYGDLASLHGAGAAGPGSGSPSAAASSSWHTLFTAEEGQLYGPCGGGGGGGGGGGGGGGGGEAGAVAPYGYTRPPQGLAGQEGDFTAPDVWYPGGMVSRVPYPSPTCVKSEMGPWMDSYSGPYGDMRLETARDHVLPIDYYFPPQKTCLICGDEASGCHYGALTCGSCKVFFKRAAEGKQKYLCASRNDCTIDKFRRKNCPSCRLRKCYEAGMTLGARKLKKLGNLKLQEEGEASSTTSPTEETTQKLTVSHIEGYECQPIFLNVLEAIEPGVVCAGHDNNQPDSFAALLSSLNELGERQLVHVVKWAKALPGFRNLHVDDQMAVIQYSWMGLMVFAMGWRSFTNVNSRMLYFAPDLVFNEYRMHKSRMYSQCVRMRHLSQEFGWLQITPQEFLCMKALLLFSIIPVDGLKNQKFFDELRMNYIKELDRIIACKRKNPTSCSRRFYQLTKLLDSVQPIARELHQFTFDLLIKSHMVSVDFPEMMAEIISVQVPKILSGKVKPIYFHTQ
bovine Estrogen Receptor (ER), ESR1 (gene 407238), sequence (P49884 whole entry, looked up): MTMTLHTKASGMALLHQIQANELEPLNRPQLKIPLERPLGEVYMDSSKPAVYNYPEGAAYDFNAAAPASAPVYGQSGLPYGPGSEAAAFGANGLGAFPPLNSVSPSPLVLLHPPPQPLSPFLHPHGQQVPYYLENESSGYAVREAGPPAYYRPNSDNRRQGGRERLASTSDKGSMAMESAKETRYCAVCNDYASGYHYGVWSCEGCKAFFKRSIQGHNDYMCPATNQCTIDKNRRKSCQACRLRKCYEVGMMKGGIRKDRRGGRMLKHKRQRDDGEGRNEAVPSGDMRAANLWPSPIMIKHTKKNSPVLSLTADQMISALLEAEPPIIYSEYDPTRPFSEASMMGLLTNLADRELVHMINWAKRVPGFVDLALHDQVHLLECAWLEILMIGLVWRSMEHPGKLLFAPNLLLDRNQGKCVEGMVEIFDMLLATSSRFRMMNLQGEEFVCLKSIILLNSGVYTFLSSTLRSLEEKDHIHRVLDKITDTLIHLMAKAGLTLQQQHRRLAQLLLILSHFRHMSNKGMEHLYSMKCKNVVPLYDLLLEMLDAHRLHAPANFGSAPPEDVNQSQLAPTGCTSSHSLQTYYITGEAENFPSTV
bovine Gamma-Aminobutyric Acid Type A Receptor Agonist (GABAR Agonist), GABRA1 (gene 780973), sequence (P08219 whole entry, looked up): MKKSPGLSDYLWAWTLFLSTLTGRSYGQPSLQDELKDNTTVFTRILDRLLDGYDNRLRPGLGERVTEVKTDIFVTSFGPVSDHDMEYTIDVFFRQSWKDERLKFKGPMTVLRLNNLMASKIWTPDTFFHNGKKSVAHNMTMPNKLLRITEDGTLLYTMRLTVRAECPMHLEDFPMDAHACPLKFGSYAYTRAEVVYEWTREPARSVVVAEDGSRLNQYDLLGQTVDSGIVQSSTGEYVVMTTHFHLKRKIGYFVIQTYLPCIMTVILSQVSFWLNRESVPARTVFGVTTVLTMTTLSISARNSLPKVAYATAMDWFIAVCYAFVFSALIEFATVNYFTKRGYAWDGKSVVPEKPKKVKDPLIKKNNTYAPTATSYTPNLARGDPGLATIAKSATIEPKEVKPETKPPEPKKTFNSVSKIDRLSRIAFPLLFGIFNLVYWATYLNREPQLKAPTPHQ
Voltage-gated inwardly rectifying potassium channel KCNH2 (Homo sapiens), sequence (Q12809 whole entry, looked up): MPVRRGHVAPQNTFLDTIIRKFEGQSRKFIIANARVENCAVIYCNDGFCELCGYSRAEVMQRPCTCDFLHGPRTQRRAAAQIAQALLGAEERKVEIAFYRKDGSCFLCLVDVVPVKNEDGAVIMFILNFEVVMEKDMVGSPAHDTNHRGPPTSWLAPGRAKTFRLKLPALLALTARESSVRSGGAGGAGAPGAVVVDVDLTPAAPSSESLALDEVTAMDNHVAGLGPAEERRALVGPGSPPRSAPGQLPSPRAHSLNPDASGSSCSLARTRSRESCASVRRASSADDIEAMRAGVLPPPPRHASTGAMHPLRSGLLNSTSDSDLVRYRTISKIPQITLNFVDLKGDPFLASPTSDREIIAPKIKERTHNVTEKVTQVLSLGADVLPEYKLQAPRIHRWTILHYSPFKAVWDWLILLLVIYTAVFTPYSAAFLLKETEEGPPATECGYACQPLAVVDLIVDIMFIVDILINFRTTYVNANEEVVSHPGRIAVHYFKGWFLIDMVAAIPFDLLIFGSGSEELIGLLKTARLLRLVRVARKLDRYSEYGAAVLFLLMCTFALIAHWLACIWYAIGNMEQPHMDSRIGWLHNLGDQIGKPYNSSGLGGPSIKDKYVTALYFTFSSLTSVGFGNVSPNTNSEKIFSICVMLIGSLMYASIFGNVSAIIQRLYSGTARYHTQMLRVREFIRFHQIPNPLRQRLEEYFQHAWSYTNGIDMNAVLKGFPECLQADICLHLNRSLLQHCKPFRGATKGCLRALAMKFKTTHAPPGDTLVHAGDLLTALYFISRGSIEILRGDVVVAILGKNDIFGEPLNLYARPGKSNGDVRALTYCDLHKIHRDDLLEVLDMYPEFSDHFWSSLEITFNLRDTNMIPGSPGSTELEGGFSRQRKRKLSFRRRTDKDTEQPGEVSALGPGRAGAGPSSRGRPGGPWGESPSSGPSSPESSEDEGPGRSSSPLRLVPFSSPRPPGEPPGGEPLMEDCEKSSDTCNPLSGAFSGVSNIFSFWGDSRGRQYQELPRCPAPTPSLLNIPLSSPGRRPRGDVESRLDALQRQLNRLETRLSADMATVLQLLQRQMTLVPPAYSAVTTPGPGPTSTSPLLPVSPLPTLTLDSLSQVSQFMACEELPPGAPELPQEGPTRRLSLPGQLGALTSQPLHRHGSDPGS

SMILES: O=C(CCCN1CCC(O)(c2ccc(Cl)cc2)CC1)c1ccc(F)cc1
- outcome [1]: inactive
- outcome [2]: inactive

SMILES: CN(C)CCOC(c1ccccc1)c1ccccc1
- outcome [2]: inactive

SMILES: CCCCCCCCCCCCOS(=O)(=O)O
- AC50 (NCBI gene 100848466): 25.5 µM (active)

SMILES: CC(C)[C@@H]1CC[C@@H](C)C[C@H]1O
- AC50 [3]: 0.376 µM (active)

SMILES: CC(C)(c1ccc(Oc2ccc(N)cc2)cc1)c1ccc(Oc2ccc(N)cc2)cc1
- outcome [3]: inactive

SMILES: CCCCCCCCCCCCOC(=O)c1cc(O)c(O)c(O)c1
- outcome [4]: inactive

SMILES: CCOC(=O)c1nc(C(Cl)(Cl)Cl)n(-c2ccc(Cl)cc2Cl)n1
- outcome [4]: inactive

SMILES: COc1ccccc1NC(=O)c1cc2ccccc2cc1O
- outcome [4]: inactive

SMILES: CCC1CO1 (stereo not given)
- AC50 [3]: 5 µM (active)

SMILES: Cc1cc(C(=C2C=CC(=Nc3ccc(S(=O)(=O)O)cc3)C=C2)c2ccc(Nc3ccc(S(=O)(=O)O)cc3)cc2)cc(S(=O)(=O)O)c1N
- AC50 [3]: 15.5 µM (active)

SMILES: O=C1OC2(c3ccccc31)c1cc(I)c(O)c(I)c1Oc1c2cc(I)c(O)c1I
- AC50 [3]: 21.6 µM (active)
- outcome [3]: inactive

SMILES: Oc1ccc(Cc2ccccc2O)cc1
- outcome [4]: inactive

SMILES: CCCCCCOC(=O)c1ccc(O)cc1
- AC50 [4]: 13 µM (active)

SMILES: O=C(Nc1cccc([N+](=O)[O-])c1)c1cc2ccccc2cc1O
- outcome [4]: inactive

SMILES: O=C(c1cc(O)c(O)c(O)c1)c1ccc(O)c(O)c1O
- outcome [4]: inactive

SMILES: c1ccc(CNc2ncnc3c2ncn3C2CCCCO2)cc1 (stereo not given)
- outcome [4]: inactive

SMILES: O=C1Cc2ccccc2N1c1c(Cl)cccc1Cl
- outcome [4]: inactive

SMILES: CCCCCCc1ccc(N)cc1
- outcome [4]: inactive

SMILES: C=CC(=O)OCC(CO)(COCC(COC(=O)C=C)(COC(=O)C=C)COC(=O)C=C)COC(=O)C=C
- outcome [4]: inactive

SMILES: COC1=CC(=O)C[C@@H](C)[C@]12Oc1c(Cl)c(OC)cc(OC)c1C2=O
- outcome [4]: inactive

SMILES: C[C@]12CC[C@@H]3c4ccc(O)cc4CC[C@H]3[C@@H]1CC[C@@H]2OC(=O)CCC1CCCC1
- AC50 [4]: 0.0684 µM (active)

SMILES: Nc1cc(Cl)c(-c2cc(Cl)c(N)cc2Cl)cc1Cl
- outcome [4]: inactive

SMILES: CCc1ccccc1O
- outcome [4]: inactive

SMILES: Oc1c(Cl)cc(Cl)cc1Sc1cc(Cl)cc(Cl)c1O
- outcome [4]: inactive

SMILES: CCCCCCCCCCCC[N+](C)(C)CCCCCCCCCCCC
- outcome [4]: inactive

SMILES: C=C(c1ccc(C(=O)O)cc1)c1cc2c(cc1C)C(C)(C)CCC2(C)C
- outcome [4]: inactive

SMILES: C[C@]12CC[C@@H]3c4ccc(O)cc4CC[C@H]3[C@@H]1C[C@@H](O)[C@@H]2O
- outcome [3]: inactive

SMILES: NCc1cccc(CN)c1
- outcome [4]: inactive

Source: PubChem BioAssay (EPA / NIEHS)
